# Reference: publication PMC7819943, “Rice protein-binding microarrays: a tool to detect cis-acting elements near promoter regions in rice”
# In all, about 68,000 sequences were measured (“fluorescence intensity (a.u.)”: median about 9,100, highest 2% from about 16,000 on). Many of the other results were omitted from the sample, so the highest values are more common in it than they were.
# Molecular target: OsWRKY34 (Oryza sativa, UniProt Q0JBA9 1-250)
# Assay: protein-binding microarray (RPBM); PBS, 2% BSA, 51.3 ng/ul salmon testes DNA, 50 uM zinc acetate, 200 nM TF, 25 C, 1 h; high values mean tight binding
# Conditions: protein: recombinant; tags: N-terminal polyhistidine and DsRed monomer fusion (pET32a); label: CyDye5-dUTP incorporated in the synthesized complementary strand; 3' TTTTT single-stranded linker to array surface; dsDNA, one strand shown
# Procedure, shortened: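 In PBS with 2% BSA, salmon testes DNA and 50 µM zinc acetate, 200 nM protein was incubated on a custom Agilent array at 25 °C for 1 h and then washed off. The array had been made double-stranded by primer extension with Cy5-dUTP and blocked with 2% BSA. The proteins were transcription factors fused N-terminally to polyhistidine and DsRed, expressed in E. coli BL21-CodonPlus and purified on Ni–NTA. The binding signal is per-feature fluorescence intensity (arbitrary units) from an Axon 4000B scanner.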
# Chain of OsWRKY34 (Q0JBA9 entry or part of it): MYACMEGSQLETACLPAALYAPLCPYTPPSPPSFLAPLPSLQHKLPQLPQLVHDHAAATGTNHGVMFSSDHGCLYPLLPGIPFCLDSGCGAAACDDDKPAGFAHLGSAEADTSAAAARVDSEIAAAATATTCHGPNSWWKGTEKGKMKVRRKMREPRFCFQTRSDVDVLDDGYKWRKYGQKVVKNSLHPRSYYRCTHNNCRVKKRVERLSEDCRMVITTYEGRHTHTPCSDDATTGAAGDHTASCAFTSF
row,Sequence,binding signal
1,GTCGTTGATTTTTTTAAAAATGTTTAACCGTTCGTTTTATCGGAGTCACCTAGTGCAG,8170 fluorescence intensity (a.u.)
2,GCTTTGGTCGGTTGGGGTGGGCTGGATGCGCCTCCGCGCTCGGAGTCACCTAGTGCAG,17800 fluorescence intensity (a.u.)
3,TCTTTTGCTTCTGTTCTGCACCGGTCTCTCTGATGGATGTCGGAGTCACCTAGTGCAG,9680 fluorescence intensity (a.u.)
4,AATGTTGTCCTGTCGGCTGCTTCTGCTCCAACGTCAAGTTCGGAGTCACCTAGTGCAG,8140 fluorescence intensity (a.u.)
5,GCCGAGCCGCGTCCCTTTTTCCCATCGCCCACGCAGCGAGCGGAGTCACCTAGTGCAG,8920 fluorescence intensity (a.u.)
6,ACCCGCCCCTGCTGCTCACCGCTCCAGCCTCCGCTCATCCCGGAGTCACCTAGTGCAG,8790 fluorescence intensity (a.u.)
7,TGATATGTTGGTGAATGGTAATTTTTTGGGTTGATATATTCGGAGTCACCTAGTGCAG,11200 fluorescence intensity (a.u.)
8,ACCTCCTTTTCATACAGCCGGCGTGGCATTTGTGGGCCCACGGAGTCACCTAGTGCAG,9220 fluorescence intensity (a.u.)
9,TGCTTGTTCCGGTTCCTTCCCAACCCTTTTGCAAGAACACCGGAGTCACCTAGTGCAG,9120 fluorescence intensity (a.u.)
10,GTCTCCATTGCACCCACGTTGGATCCGCCCTTGCACATGGCGGAGTCACCTAGTGCAG,8470 fluorescence intensity (a.u.)
11,GATCCAAGAGTGGAGAAGGAGAGGGGTGGGGAGCCGGCGACGGAGTCACCTAGTGCAG,9460 fluorescence intensity (a.u.)
12,CTGCCGCGCTTCGTCGCCGCGCTCGCCCGTCTTTCGCTCTCGGAGTCACCTAGTGCAG,8230 fluorescence intensity (a.u.)
13,AAATACTCCCTCCGTATTTTAATGTATGACACCGTTGACTCGGAGTCACCTAGTGCAG,10300 fluorescence intensity (a.u.)
14,ATCGACCTCCATTTTAACGTACGACTCCCTAAGAGACCCGCGGAGTCACCTAGTGCAG,9660 fluorescence intensity (a.u.)
15,TTGAGAGCTGGAGGCGCAGGCTGGGATCGGCGGAGCCATGCGGAGTCACCTAGTGCAG,63200 fluorescence intensity (a.u.)
16,CACCAGCATCCTCGCACGGTCGCGACCCCTCCCGCACCTCCGGAGTCACCTAGTGCAG,8200 fluorescence intensity (a.u.)
17,AGGTCATCGCAGGGCTCCTCTCCATCGCAGCCGCTCCAGCCGGAGTCACCTAGTGCAG,8910 fluorescence intensity (a.u.)
18,TATTTTAATGTATGATGCCGTTGACTTTTTAACCAACGTTCGGAGTCACCTAGTGCAG,27000 fluorescence intensity (a.u.)
19,AGGGTTTGGTTGATTTTCGGATTTGGTTTGGTTTTGACGACGGAGTCACCTAGTGCAG,13300 fluorescence intensity (a.u.)
20,GGACGGAGGGGCGGGGTGCGACGCGGACGGCGGCGGCGGGCGGAGTCACCTAGTGCAG,13500 fluorescence intensity (a.u.)
21,ATTATATGCTAATTACTTTCTCGTTTTACGTACACCAACTCGGAGTCACCTAGTGCAG,8420 fluorescence intensity (a.u.)
22,GGAGGAGGCTGGTAGGGGAGGCGGGAGTCCGGCGGCGAGGCGGAGTCACCTAGTGCAG,8640 fluorescence intensity (a.u.)
23,AATCAGAATATTACCTTCTTGTATTTGTTCTCTGTAGGAACGGAGTCACCTAGTGCAG,8870 fluorescence intensity (a.u.)
24,ATTTTGAGTTTTTACTTGTAACGTTTGACCACTTGTCTTACGGAGTCACCTAGTGCAG,8620 fluorescence intensity (a.u.)
25,CTTCCCTAAATGTTTAACGCCATTGACTTTTTTAAACATGCGGAGTCACCTAGTGCAG,12900 fluorescence intensity (a.u.)
26,CCTCATGATGATGCCGAACGTCTCGACATTGACCGCGCCCCGGAGTCACCTAGTGCAG,9370 fluorescence intensity (a.u.)
27,ACCTCTGCTGATTCTTCTTGCTGTTTCTTTGTTGCGCATTCGGAGTCACCTAGTGCAG,11500 fluorescence intensity (a.u.)

row,Sequence,binding signal
1,TTCTACACTCTCTTGATCAGCTCTCACCACTATGTACACTCGGAGTCACCTAGTGCAG,8860 fluorescence intensity (a.u.)
2,AGTTTCGAAATATTTGACGCCGTTGACTTTTTATCAAATGCGGAGTCACCTAGTGCAG,28300 fluorescence intensity (a.u.)
3,TGTAAGCTTATGTGTCATCTTTCTTTGTTTGTGAAGAACCCGGAGTCACCTAGTGCAG,8190 fluorescence intensity (a.u.)
4,AATTCCGGCCCAATAGTCACTTGTGTTGGCCACTTCGCCTCGGAGTCACCTAGTGCAG,9010 fluorescence intensity (a.u.)
5,CATGTGTTTGATTTCCTGTTTATATTTTGTTCAGAGTTTCCGGAGTCACCTAGTGCAG,11700 fluorescence intensity (a.u.)
6,CTGCTAGCCCGGTTAATCTACCAAAACCCGTCTTGATTTACGGAGTCACCTAGTGCAG,9070 fluorescence intensity (a.u.)
7,AAGTTACTTTTATTTTTTTCTAGTCAAACTACTTAGACTTCGGAGTCACCTAGTGCAG,8740 fluorescence intensity (a.u.)
8,ATTTCTTTCCATCCATAATTACTAGGCTGCATTGCCTCTTCGGAGTCACCTAGTGCAG,8720 fluorescence intensity (a.u.)
9,CAAAACAGCCGCGTTTTGGCTCACTAGTCACTTGTTTGACCGGAGTCACCTAGTGCAG,9710 fluorescence intensity (a.u.)
10,ACAACACGCCGCCTCGCCTGCCCATCCCGTCCAACCCACGCGGAGTCACCTAGTGCAG,9200 fluorescence intensity (a.u.)
11,ACAATTCACAAACGAACCTCTGCTGTTAGCCGCCTCTTTCCGGAGTCACCTAGTGCAG,8190 fluorescence intensity (a.u.)
12,AATGTATGACACCGTTGACTTCTTGACCAACGTTTAACCACGGAGTCACCTAGTGCAG,18700 fluorescence intensity (a.u.)
13,TCCACCATTGACCAATGCCACGTCCTGCCAAATCCTCCTCCGGAGTCACCTAGTGCAG,10700 fluorescence intensity (a.u.)
14,TTTAATGTATGACACCGTTGACTTTTTAACCAACGTTTGACGGAGTCACCTAGTGCAG,36300 fluorescence intensity (a.u.)
15,CTCGCCTCGCCGCCTTTTCTTCGCCATCTTTTTCGATTTCCGGAGTCACCTAGTGCAG,18800 fluorescence intensity (a.u.)
16,GGATGCTCTTGTGTTCTTGTTGTTGATTTGTATTGTGGATCGGAGTCACCTAGTGCAG,8240 fluorescence intensity (a.u.)
17,GCCTTTTTCTTGCGTGTAGGTTGTTCTGTTGAGAGAAAGACGGAGTCACCTAGTGCAG,17700 fluorescence intensity (a.u.)
18,GTGCTCGATGCTCGATGCCCTCCTTTTCCGCCATCTTTTTCGGAGTCACCTAGTGCAG,10200 fluorescence intensity (a.u.)
19,TGCCTGGCACCGTCCCCATCGCCGGCCGCCTCCGCCTCCGCGGAGTCACCTAGTGCAG,11300 fluorescence intensity (a.u.)
20,GCTATACATCTTTCCACTACTTCTCCTCAGCTCGCTTTCCCGGAGTCACCTAGTGCAG,8130 fluorescence intensity (a.u.)
21,GGCTCGCGGAGGGCGGGGCTGGGATGGTGGCGGATGGGAGCGGAGTCACCTAGTGCAG,10800 fluorescence intensity (a.u.)
22,ATTTTGTGTTTTTGTGGTGGTAATATTGTTTTTGAGTTCTCGGAGTCACCTAGTGCAG,9700 fluorescence intensity (a.u.)
23,GCTTTTGGCTGTGGTGGGTGCTTGTGGGTGGAGAGAGAGACGGAGTCACCTAGTGCAG,19300 fluorescence intensity (a.u.)
24,CGTTTTTGTGTCTTTCATTTGAGGAGGAACTGCGATTCTTCGGAGTCACCTAGTGCAG,9400 fluorescence intensity (a.u.)
25,CGCCGCCTTTGCCACTATCGCTCCCTCCTCCAGCCGGATCCGGAGTCACCTAGTGCAG,10600 fluorescence intensity (a.u.)
26,CCGTATTTTAATGTATATGACACCGTTGACTTTTTGACCACGGAGTCACCTAGTGCAG,40800 fluorescence intensity (a.u.)
27,GTGGTTTCATCTATTTTGTGTTGTTTACTCGTATCTGTTACGGAGTCACCTAGTGCAG,10600 fluorescence intensity (a.u.)
